Results reported in PubChem BioAssay AID1986 (Sanford-Burnham Center for Chemical Genomics, 2009).
Screen size: about 290,000 compounds; about 890 (0.31%) were called active. Rule as the data show it: active = inhibition mostly above about 52% (no sharp cut-off); inactive = mostly below about 76%. Only a selection was taken, and actives are over-represented in it overall.

Assay: inhibitors of HIV fusion peptide binding, primary screen, biochemical, uHTS, fluorescence dequenching (AID 1986)
Settings: cell-free peptide binding, 30 min, stronger effect = higher value
[1] = measured here: repeat confirmation average inhibition, at 18.6 µM

| Structure (SMILES) | inhibition (at 20 µM) | inhibition [1] |
| --- | --- | --- |
| Cc1cc(/C=C2\NC(=S)N(C)C2=O)ccc1N1CCCC1 | 143% (inactive) |  |
| O=c1cc2c(=O)oc3cc(O)c(O)oc3c2c(O)c1O | 44.6% (inactive) |  |
| O=C1C=C(O)c2cccc3cccc1c23 | 9% (inactive) |  |
| CN1C(=O)/C(=C/c2cn(CC(=O)NCc3ccco3)c3ccccc23)NC1=S | 0.4% (inactive) |  |
| C#CCOc1c(Br)cc(/C=C2/C(=O)ON=C2C)cc1OCC | 4.2% (inactive) |  |
| COc1cccc(/C=N/n2c(C3CCCCC3)n[nH]c2=S)c1 | 0.5% (inactive) |  |
| C/C=C(\C)CN1CCN(c2ccccc2F)CC1 | -0.4% (inactive) |  |
| N#Cc1c(NC(=O)CSc2nc(N)cc(=O)[nH]2)sc2c1CCCC2 | 0.4% (inactive) |  |
| CC1(C)C(=O)OC(c2cccs2)C(C)(C)C1=O (stereo unspecified) | 0.5% (inactive) |  |
| CCOC(=O)c1cccc(NC(=O)CCn2nc(C)c(S(=O)(=O)N3CCCCC3)c2C)c1 | -0.9% (inactive) |  |
| CC(=O)N1C(=O)/C(=C2\SC(=S)N(NS(=O)(=O)c3ccc(C)cc3)C2=O)c2ccccc21 | 55.6% (inactive) | -0.3% |
| COc1cc(/C=C2/C(=O)NN(c3ccc(Cl)c(Cl)c3)C2=O)cc([N+](=O)[O-])c1O | 50.8% (active) |  |
| Cc1cc(NC(=O)CSCC(=O)N(c2cccc(Cl)c2)C(C(=O)NC2CCCCC2)c2ccc(O)c(O)c2)no1 (stereo unspecified) | 11.2% (inactive) |  |
| COc1ccc(NCC(=O)N/N=C(\C)c2cc3ccccc3o2)cc1 | -3.3% (inactive) |  |
| COc1cc(/C=C2\SC(c3ccc(C)cc3)=NC2=O)ccc1O | 36.7% (inactive) |  |
| O=[N+]([O-])c1ccc(S(=O)(=O)Nc2nc3ccccc3nc2Nc2ccccc2)cc1 | 1% (inactive) |  |
| Cc1cc(C)n2nc(C(F)(F)F)c(-c3ccccc3)c2n1 | 0.5% (inactive) |  |
| CCOc1ccc(/C=C2/SC(=S)N(C(C(=O)O)c3ccccc3)C2=O)cc1OCC (stereo unspecified) | 56.2% (active) |  |
| CCCN1C(=O)/C(=C/c2ccc(N3CCCC3)c(C)c2)NC1=S | 125% (inactive) |  |
| COC(=O)c1cc(N2CCN(C)CC2)nc2ccccc12 | 114% (active) |  |
| NS(=O)(=O)c1ccc(N=Nc2ccc(O)c3ncccc23)cc1 | -1.1% (inactive) |  |
| COc1cc(/C=C2\SC(=Nc3ccc(O)cc3)NC2=O)cc(OC)c1O | -2.7% (inactive) |  |

| Structure (SMILES) | inhibition (at 20 µM) | inhibition [1] |
| --- | --- | --- |
| CCOC(=O)c1sc(NC(=O)c2cc3n(n2)C(C(F)(F)F)CC(c2ccccc2)N3)c(C(=O)OCC)c1C (stereo unspecified) | 0.6% (inactive) |  |
| CCOC(=O)N/N=C/c1ccc(OCCSc2ccc(Cl)cc2)c(OC)c1 | 6.5% (inactive) |  |
| CN(Cc1nccn1C)C(=O)CC1C(=O)NCCN1Cc1ccc(F)cc1Cl (stereo unspecified) | -0.5% (inactive) |  |
| CCN(CC)Cc1c(O)ccc2c(=O)c(-c3ccccc3)coc12 | -1.9% (inactive) |  |
| CC1CCCN(C2(O)C(=O)Nc3ccc(Cl)cc32)C1 (stereo unspecified) | -0.9% (inactive) |  |
| C=CCn1c(C)c(/C=C/c2cc[n+](C)cc2)c2ccccc21 | 103% (active) | 81% |
| COc1ccccc1/C=C1\SC(=S)N(C(C(=O)O)c2ccccc2)C1=O (stereo unspecified) | 30.1% (inactive) |  |
| Clc1ccccc1OCCn1nnc2ccccc21 | -2% (inactive) |  |
| COc1ccc(O)c(/C=C2/SC(=S)N(Cc3ccccc3)C2=O)c1 | 68.8% (active) | 51% |
| CSC1=NSC2=NC(=O)/C(=C/c3coc4ccc(O)cc4c3=O)C(=N)N12 | 57.5% (active) |  |
| CCOC(=O)c1cc2c(=O)n3cccc(C)c3nc2n(C)c1=N | 59.9% (active) |  |
| O=C(Nc1cccc(OCC(=O)N2CCOCC2)c1)c1ccc(C(F)(F)F)cc1 | 1.4% (inactive) |  |
| O=C(O)c1cc(-c2ccco2)nc2cc3ccccc3cc12 | 35.7% (inactive) |  |
| COc1cc(/C=C2\C(=O)ON=C2c2ccccc2)cc(Br)c1O | 63.3% (active) | 106% |
| COc1ccc(/C=N\NS(=O)(=O)c2ccc(Br)cc2)cc1COc1ccccc1[N+](=O)[O-] | -1.1% (inactive) |  |
| Clc1ccc2nc3c4ccccc4cnn3c2c1 | 0% (inactive) |  |
| Cc1ccc(/C=C(\C#N)C(=O)Nc2ccccn2)o1 | 0.3% (inactive) |  |
| O=C(O)c1ccc(/C=N/Nc2nnnn2-c2ccccc2)cc1 | 2.1% (inactive) |  |
| O=C(Nc1cccc2ncccc12)c1ccc(Cl)cc1 | -1% (inactive) |  |
| NC(=O)c1c(Nc2nc3c(F)cccc3s2)sc2c1CCCC2 | 59.5% (active) |  |
| CC(=O)N(CCC(c1ccco1)C(C)C)Cc1ccc(Cl)cc1 (stereo unspecified) | -0.3% (inactive) |  |
| COc1ccc(C2(C(=O)NCCCN(C)C)CCOCC2)cc1 | 2.4% (inactive) |  |

| Structure (SMILES) | inhibition (at 20 µM) | inhibition [1] |
| --- | --- | --- |
| O=C(Cc1cccs1)N/N=C/C=C\c1ccco1 | 69.7% (active) |  |
| CCOC(=O)C1=C(N)n2c(s/c(=C\c3cccs3)c2=O)=C(C(=O)OCC)C1c1cccs1 (stereo unspecified) | 3.8% (inactive) |  |
| CCOc1cc(/C=C2/C(=N)N3N=C(CC)SC3=NC2=O)ccc1OC(=O)c1ccco1 | 12.4% (inactive) |  |
| NC1=CC(=O)c2cccc3cccc1c23 | 64% (active) | 63.9% |
| O=C(NC1CC1)C1CCN(C2CCN(C(=O)c3c(F)cccc3Cl)CC2)CC1 | 3.8% (inactive) |  |
| Cc1cc2c(ncn2Cc2ccccc2)c(NS(C)(=O)=O)c1C | -1% (inactive) |  |
| CCOc1cccc(C(=O)Nc2cccc(C(C)=O)c2)c1 | -0.2% (inactive) |  |
| Cc1ccc(-c2c(C#N)c(N)n(-c3ccc(C)cc3)c(=O)c2C#N)cc1 | 3.9% (inactive) |  |
| Cc1ccc(/C=N/NC(=O)c2cc3c(ccc4ccccc43)o2)o1 | -1.7% (inactive) |  |
| O=C(O)CCCCCN1C(=O)/C(=C/c2ccncc2)SC1=S | 9.2% (inactive) |  |
| CCOc1ccccc1C(=O)NC1CCN(Cc2ccccc2)CC1 | -0.3% (inactive) |  |
| COC(=O)CC1COc2ccccc2N1C(=O)c1ccc(Cl)cc1 (stereo unspecified) | -3% (inactive) |  |
| Cc1cccc(C(=O)N/C(=C/c2ccco2)C(=O)N2CCCCCC2)c1 | 0% (inactive) |  |
| O=S(=O)(O)c1cc(O)c2c(O)c(N=Nc3cc(Cl)ccc3O)c(S(=O)(=O)O)cc2c1 | 55.7% (active) |  |
| Cc1nnsc1-c1nc2ccccc2[nH]1 | -1.6% (inactive) |  |
| COc1ccccc1CNc1ccccc1F | -1.2% (inactive) |  |
| Cc1ccc(-c2nc3sc(C#N)c(N)n3c(=O)c2C#N)cc1 | 59.9% (active) | 52.2% |
| O=C1OC(/C=C/c2ccc(Cl)cc2Cl)=NC/1=C\c1cccs1 | 54.2% (active) |  |
| Cc1ccc2nc(N/C(=N/S(=O)(=O)c3ccc(F)cc3)c3ccccc3)sc2c1 | 8.2% (inactive) |  |
| COc1cc(/C=C2\SC(=Nc3ccc(N4CCOCC4)cc3)N(C)C2=O)ccc1OC(C)C(=O)O (stereo unspecified) | 0.3% (inactive) |  |
| C#CCOCCOCCOCCNc1nc(N2CCN(C(=O)[C@H]([C@@H](C)CC)n3cc([C@@H](N)CC(C)C)nn3)CC2)nc(N2CCN(C(=O)[C@H](CCCCN)n3cc([C@@H](N)CO)nn3)CC2)n1 | -1.1% (inactive) |  |
